Test results: PubChem BioAssay (NCI)
About 83,000 compounds went through this panel and 20% of them were active in at least one assay; those are over-represented in the sample as a whole.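 Activity criterion: percent growth below 10, measured after cells in 96-well plates were exposed to a single compound concentration for 48 hours.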 Calls of active or inactive are those of the source.

Tests used:
Assay in all cases: NCI-60 one-dose screen, 48 h (100 = growth as untreated, 0 = no growth, -100 = all killed)
[1] = tested on: NCI-H23 lung; settings: 10 µM unless noted
[2] = tested on: NCI-H226 lung; settings: 10 µM unless noted
[3] = tested on: NCI-H322M lung; settings: 10 µM unless noted
[4] = tested on: HOP-62 NSCLC; settings: 10 µM unless noted
[5] = tested on: NCI-H460 lung; settings: 10 µM unless noted
[6] = tested on: HOP-92 NSCLC; settings: 10 µM
[7] = tested on: NCI-H522 lung; settings: 10 µM unless noted
[8] = tested on: A549/ATCC NSCLC; settings: 10 µM unless noted
[9] = tested on: 786-0 renal; settings: 10 µM unless noted
[10] = tested on: COLO 205 colon; settings: 10 µM unless noted
[11] = tested on: DU-145 prostate; settings: 10 µM unless noted
[12] = tested on: K-562 leukemia; settings: 10 µM unless noted
[13] = tested on: MALME-3M melanoma; settings: 10 µM unless noted
[14] = tested on: MDA-MB-231 breast; settings: 10 µM unless noted
[15] = tested on: SF-268 CNS; settings: 10 µM unless noted
[16] = tested on: SF-295 CNS; settings: 10 µM unless noted
[17] = tested on: SF-539 CNS; settings: 10 µM unless noted
[18] = tested on: UACC-257 melanoma; settings: 10 µM unless noted
[19] = tested on: RXF 393 renal; settings: 10 µM unless noted

Measured: growth

NC(N)=Nc1ccc(Oc2cccc(NC(N)=Nc3ccc(Cl)c(C(F)(F)F)c3)c2)cc1
inactive: [1] 60.2% | [2] 73% | [3] 64.6% | [4] 60.4% | [5] 26.8% | [6] 19.2% | [7] 39.6% | [8] 47.1% | [9] 81% | [10] 24.3% | [11] 75.2% | [12] 31.7% | [13] 61.8% | [14] 61.3% | [15] 21.9% | [16] 58.3% | [17] 49.3% | [18] 57%

O=C1[C@H]2Cc3c([nH]c4ccccc34)[C@@H](c3c(Cl)cccc3Cl)N2C(=O)CN1C1CCN(CC2CCCCC2)CC1
active: [12] 9.76%
inactive: [1] 94.5% | [2] 86.1% | [3] 94.7% | [4] 93.3% | [5] 63.6% | [6] 54.9% | [7] 101% | [8] 94.3% | [9] 83.2% | [10] 105% | [11] 48.9% | [13] 85.5% | [14] 75% | [15] 84.4% | [16] 105% | [17] 95.4% | [18] 110%

O=C(CCC(=O)N1CCOCC1)OCCCCCCSc1ccc([N+](=O)[O-])c2nonc12
inactive: [3] 45.6% | [4] 38.1% | [8] 29.8%
active: [1] -60.7% | [2] -20.7% | [5] -13.6% | [6] -14.3% | [7] -61.2% | [9] -20.7% | [10] -56.7% | [11] -91.9% | [12] 6.53% | [13] -81.2% | [14] -39.8% | [19] -62% | [15] -9.47% | [16] -12.5% | [17] -88.4% | [18] -25.7%

Cc1ccc(-n2cc(/C=N/NC(=O)c3nc(N)n[nH]3)c(-c3ccc(S(C)(=O)=O)cc3)n2)cc1
inactive: [1] 96.6% | [2] 102% | [3] 104% | [4] 98.6% | [5] 103% | [6] 94.2% | [7] 92.3% | [8] 104% | [9] 98.6% | [10] 105% | [11] 100% | [12] 52.7% | [13] 85.3% | [14] 96% | [19] 117% | [15] 99.4% | [16] 104% | [17] 99.7% | [18] 99.3%

CCCCCc1ccc(S(=O)(=O)Nc2cc(-c3csc(NC(=O)CN4CCN(C)CC4)n3)ccc2OC)cc1
inactive: [1] 49.8% | [2] 74.6% | [4] 60.3% | [6] 22.1% | [8] 15.1% | [11] 22.1%
active: [3] 5.27% | [5] -61.5% | [7] -51.9% | [9] -75% | [10] -57.6% | [12] -27.9% | [13] -84.6% | [14] -38.1% | [15] -24.5% | [16] -68.2% | [17] -80.8% | [18] -49.2%

O=C(NCCn1ccnc1)c1ccc(-c2nc3ccc4[nH]ncc4c3c3c2CCCC3)cc1
inactive: [1] 71% | [2] 69.7% | [3] 83.8% | [4] 55.4% | [5] 59.9% | [6] 46.9% | [8] 97.3% | [9] 75.6% | [10] 56.1% | [11] 62.7% | [12] 24.1% | [13] 41.9% | [14] 66.1% | [15] 48% | [16] 77.1% | [17] 50.9% | [18] 92.9%
active: [7] 3.21%

Cc1ccc2c(c1)Oc1nc(N)c(C#N)c(N)c1C2Sc1ccc(F)cc1 (stereo unspecified)
active: [1] -88.2% | [2] -50.6% | [3] -98.7% | [4] -86.3% | [5] -50.4% | [6] -93.6% | [7] -58.1% | [8] -82.2% | [9] -97.3% | [10] -49.7% | [11] -98.9% | [12] -13.6% | [13] -91.9% | [14] -92.5% | [15] -81.6% | [16] -96.9% | [17] -99% | [18] -94.4%

COc1ccc(NC(=O)CSc2nnc(-c3ccc4nc(-c5ccc(OC)c(OC)c5)[nH]c4c3)o2)cc1OC
inactive: [1] 80.6% | [2] 93.1% | [3] 89.4% | [4] 98.8% | [5] 102% | [6] 85.6% | [7] 95.1% | [8] 101% | [9] 105% | [10] 113% | [11] 91.3% | [12] 108% | [13] 83.3% | [14] 93.5% | [15] 93.3% | [16] 107% | [17] 93.3% | [18] 106%
